# FLuc modulator: firefly luciferase modulation, counter-screen for miR-21 project; P08659; actives 6.9% (n = 360,000); Potency, µM (highest dose often 57.5 µM), most hits filed as inhibitors; purified FLuc, Km substrates, luminescence inhibition; AID 588342; further: nearly all actives have a fitted effect of over 55% in size
# Target sequence (P08659 whole entry, looked up): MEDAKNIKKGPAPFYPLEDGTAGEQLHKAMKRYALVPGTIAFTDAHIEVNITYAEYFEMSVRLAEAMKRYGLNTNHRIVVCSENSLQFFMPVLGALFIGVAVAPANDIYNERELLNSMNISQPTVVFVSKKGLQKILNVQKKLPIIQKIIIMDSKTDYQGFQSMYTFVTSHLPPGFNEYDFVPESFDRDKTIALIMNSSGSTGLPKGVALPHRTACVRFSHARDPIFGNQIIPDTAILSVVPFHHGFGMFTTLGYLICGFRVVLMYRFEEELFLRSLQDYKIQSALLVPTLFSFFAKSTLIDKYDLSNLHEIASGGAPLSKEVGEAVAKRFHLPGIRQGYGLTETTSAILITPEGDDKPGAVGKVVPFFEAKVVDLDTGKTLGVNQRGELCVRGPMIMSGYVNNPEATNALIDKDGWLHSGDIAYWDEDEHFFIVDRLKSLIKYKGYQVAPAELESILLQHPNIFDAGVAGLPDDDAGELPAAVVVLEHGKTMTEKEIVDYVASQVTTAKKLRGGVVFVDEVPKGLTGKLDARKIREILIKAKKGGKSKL
#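 Purified P. pyralis luciferase, 10 nM final, with Km-level 10 uM D-luciferin and 10 uM ATP in 50 mM Tris acetate pH 7.5, 10 mM Mg acetate, 0.01% Tween-20, 0.05% BSA; 6-point qHTS titration about 60 µM downward; luminescence read.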
# Rab9 promoter act: activates the Rab9 promoter; Huh7 Rab9 promoter-luciferase reporter, luminescence, 24 h; actives 2.8% (n = 320,000); Potency, µM (highest dose often 9.22 µM), usual class: activators; further: nearly all actives have a fitted effect of over 60% in size
#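 Quantitative HTS format; Huh7 Rab9-luciferase reporter cells (1500/well) receive compound 2 h post-plating, incubate 24 h at 37 °C, then get luciferase reagent for 10 min before luminescence reading.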
# SMN2 splice up: SMN2 splice variant enhancement | HEK293 SMN2-luciferase splicing reporter, luminescence, 30-36 h | Potency, µM (series often up to 46.1 µM), hits mostly activators | actives 2.8% (n = 210,000) | AID 1458; further: nearly all actives have a fitted effect of over 55% in size
#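 HEK293 cells carry an SMN2 minigene-luciferase reporter in which exon 7 inclusion puts luciferase in frame. Cells were seeded at 2000 cells/well, attached for 10-12 hours, then exposed to compounds for 30-36 hours at 37C before ONE-Glo luminescence.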
# KinaseGlo FLuc: Kinase-Glo luciferase inhibition (counter-screen); actives 0.28% (n = 200,000); Potency, µM (titrated, usually from 38.3 µM), actives largely listed as inhibitors; AID 1379; Kinase-Glo luciferase, ATP luminescence, 8 min; further: nearly all actives have a fitted effect of over 60% in size
#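 Light output from Kinase-Glo luciferase with luciferin and 10 uM ATP in 50 mM imidazole pH 7.2, KCl, MgCl2, Tween 20, BSA; compound pin-delivered, 8-min ambient incubation, then luminescence read.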
# ELG1 genotox: induces genotoxicity in HEK293T cells with luciferase-tagged ELG1; HEK293T ELG1-luciferase reporter, luminescence, 16 h; Potency, µM (doses to about 46 µM), hits mostly activators; actives 1.3% (n = 330,000); AID 504466; further: nearly all actives have a fitted effect of over 60% in size
#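 16 hr compound incubation (37 °C, 5% CO2) of HEK293T cells carrying luciferase-tagged ELG1; luciferase then measured by ONE-Glo luminescence after 30 min at RT.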
# NPC1 prom act: activates the NPC1 promoter. actives 2.4% (n = 320,000). Huh7 NPC1 promoter luciferase reporter, 24 h. Potency, µM (top dose mostly 9.22 µM), actives largely listed as activators; further: nearly all actives have a fitted effect of over 60% in size
#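 Cells: Huh7 expressing luciferase under the NPC1 promoter, 1500/well. Seeded 2 h, compound added, incubated 24 h at 37 °C. Luciferase reagent, 10 min ambient, then luminescence.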
# Numbers stand for hits; i = inactive; ? = inconclusive; nt = no result given; [ ] = another dose, or the depositor's remark. Rows were chosen to be rich in hits. Some 7.5% of all compounds tested hit in one or more screens of this group. The call rests on the fitted dose curve; in most records, active means well fitted curve in the direction sought with a large enough effect; inconclusive means small, poorly fitted or top-dose-only effect, or another doubt; inactive means no such curve, though single readings can be large; an effect the other way counts as inactive or inconclusive.
SMILES,FLuc modulator,Rab9 promoter act,SMN2 splice up,KinaseGlo FLuc,ELG1 genotox,NPC1 prom act
O=C(Nc1ccc(N2CCN(C(=O)c3ccccc3)CC2)c(Cl)c1)c1ccc(Br)o1,i,i,i,i,i,i
Cc1csc(NC(=O)c2sccc2C)n1,10.7µM,0.891µM,nt,nt,?,1.78µM
Cc1ccc(-c2cc(C(=O)N3CC(C)CC(C)C3)c3ccccc3n2)o1 (stereo unspecified),12µM,i,nt,nt,i,i
O=C(O)c1ccccc1Nc1ccc([N+](=O)[O-])c2nonc12,?,i,nt,nt,i,i
CCCN(CCC)CCCNC(=O)c1ccc2c(Cl)c3c(nc2c1)CCC3,i,i,nt,nt,i,i
O=C(CC(=O)c1ccccc1)Nc1ccc2c(c1)OCCO2,6.7µM,1.4µM,13µM,i,?,2.5µM
COc1ccccc1Oc1ccc(NC(=O)c2ccccc2)cc1,i,?,nt,i,i,i
CC(C)(C)n1ncc2c(=O)n(CC(=O)NC3CCCCC3)cnc21,?,?,i,i,?,?
COc1cccc(NC(=O)c2ccc3nc(C)sc3c2)c1,11µM,1.1µM,nt,nt,23µM,1.6µM
Cc1ccc(NC(=O)Nc2ccc3nc(N4CCN(C)CC4)cc(C)c3c2)cc1F,i,nt,nt,nt,nt,nt
COc1ccc(-c2cc3nc(-c4ccccc4)cc(C(F)(F)F)n3n2)cc1,i,nt,i,nt,nt,nt
CN(C)c1ccc(/C=N/N=C2/NC(=O)/C(=C/c3ccc([N+](=O)[O-])cc3)S2)cc1,0.11µM,?,i,i,i,?
O=C(Nc1ccccc1)C1=C[C@@H](C2CCCCC2)C[C@@H](OCCCCO)O1,12µM,?,nt,nt,?,i
CN(C)c1ccc(/C=N/NC(=O)COc2ccccc2)cc1,19µM,i,i,i,i,i
Cc1cc(Br)ccc1SCC(=O)N1CCN(S(=O)(=O)c2ccccc2)CC1,13µM,?,nt,nt,16µM,?
O=C(Nc1nc2ccccc2s1)Nc1ccc(F)cc1F,0.85µM,1.3µM,nt,nt,4.1µM,1µM
Oc1ccc2cccnc2c1,i,i,i,i,i,i
COc1ccc(C2=NCC(CSc3nnnn3C)S2)cc1 (stereo unspecified),?,i,i,i,?,i
N/C(=N\OC(=O)C(c1ccccc1)c1ccccc1)c1ccccn1,i,i,i,i,i,i
COc1ccc(C(=O)/C=C(\C)Nc2ccc3c(c2)OCO3)cc1,4.8µM,2.2µM,?,i,?,3.2µM
CC(C)(C)c1ccc(C(=O)Nn2cnnc2)cc1,23.9µM,i,nt,nt,i,i
CCS(=O)(=O)Nc1ccc(-c2nc3cccnc3s2)cc1,1.7µM,0.71µM,nt,nt,?,0.79µM
Cc1ccc(-c2cc(C(=O)N/N=C/c3c(C)nn(-c4ccccc4)c3C)n[nH]2)s1,11µM,i,i,i,i,i
Cc1ccc2nc3c(c(N)c2c1)CCN3c1ccccc1,19µM,i,i,i,i,i
Cc1c(C(=O)N(C)C(C)c2ccccn2)oc2c(F)cccc12 (stereo unspecified),i,i,nt,nt,i,i
SMILES,FLuc modulator,Rab9 promoter act,SMN2 splice up,KinaseGlo FLuc,ELG1 genotox,NPC1 prom act
CCCCN(Cc1ccccc1)S(=O)(=O)c1ccc2c(c1)CC(C)N2C(=O)CC (stereo unspecified),i,nt,i,nt,nt,nt
Cc1ccc2c(COC(=O)CNC(=O)c3ccccc3)cc(=O)oc2c1,19µM,i,i,i,i,i
O=C(Nc1ccccc1Br)c1cc(=O)c2ccccc2o1,12µM,3.98µM,nt,nt,7.3µM,2.51µM
CCOc1ccc(NC(=O)C(=O)NCC(c2cccnc2)N2CCc3ccccc32)cc1 (stereo unspecified),i,nt,nt,nt,nt,nt
N#CCCN(C(=O)CN1CCN(S(=O)(=O)c2ccc(Cl)s2)CC1)c1ccc(F)cc1,nt,nt,nt,nt,i,nt
Cc1nn(CC(=O)Nc2ccc(S(N)(=O)=O)cc2)c(=O)c2ccccc12,i,i,nt,nt,i,i
CC1CCN(C(=O)c2cc(-c3ccc(Cl)cc3)on2)CC1,6.01µM,nt,i,nt,nt,nt
Cc1nc(/C=C/c2ccccc2)[nH]c(=O)c1-c1ccccc1,1.9µM,0.631µM,2.82µM,i,?,?
COc1ccc(C(=O)Nc2ccc(CN3CCS(=O)(=O)CC3)cc2)cc1,?,i,nt,nt,i,i
O=c1c2ccccc2cnn1-c1ccc(Br)cc1,3.4µM,1.6µM,2.8µM,i,?,0.71µM
Cc1cc(O)c(NC(=O)c2ccco2)cc1C,30µM,i,11µM,i,?,i
O=C(/C=C/c1cn(-c2ccccc2)nc1-c1cccs1)NCCN1CCOCC1,19µM,i,nt,nt,i,i
O=C(NCCO)Nc1ccc2nc(-c3ccco3)c(-c3ccco3)nc2c1,24µM,i,i,i,i,i
CCc1ccc(NC(=O)c2ccccc2SC)cc1,15µM,?,?,i,?,?
COc1cc(-c2nnn(CC(=O)Nc3ccc(OC(F)(F)F)cc3)n2)cc(OC)c1OC,i,nt,i,nt,nt,nt
CCn1c(SCC(=O)Nc2ccc(N3CCOCC3)c(Cl)c2)nnc1-c1ccc(N)cc1,13µM,i,i,i,i,i
CCOC(=O)CC(NC(=O)c1cc2cc(OC)ccc2oc1=O)c1ccc(OC)cc1 (stereo unspecified),i,nt,i,nt,nt,nt
Nc1ccccc1C(=O)NNc1c2ccccc2nc2ccccc12,19µM,i,nt,nt,i,i
O=C(Nc1ccc(Cl)c(C(F)(F)F)c1)C(Cc1ccccc1)NS(=O)(=O)c1cccc2nsnc12 (stereo unspecified),i,nt,i,nt,nt,nt
COc1ccc2nc(NC(=O)C3=NN(c4ccccc4)C(=O)CC3)sc2c1,?,i,i,i,i,i
CC(C)Cc1cc(C(=O)NCc2cccs2)no1,15µM,?,13µM,i,16µM,?
CCOC(=O)c1sc(Nc2ccc(Br)cc2)nc1C,19µM,i,nt,nt,i,i
COc1ccccc1OCc1cc(C(=O)N2CCN(C)C(c3ccccc3)C2)no1 (stereo unspecified),9.5µM,2µM,nt,nt,?,4µM
CCCN1CCC(=O)N([C@H](CSc2ccc(C)cc2)c2ccccc2)CC1,15.1µM,?,nt,nt,i,?
NC(=O)c1c(NC(=O)c2cccnc2)sc2c1CCCC2,?,?,i,i,?,?
CCOC(=O)c1csc(NC(=O)c2ccc(OC)c(OC)c2)n1,i,i,i,i,i,i
CCN(CC)S(=O)(=O)c1ccc2c(c1)N(CC(=O)N1CCN(c3ccc(Cl)cc3)CC1)C(=O)CO2,i,nt,nt,nt,nt,nt
O=C(N/N=C/c1ccc2c(c1)OCO2)c1cccc(NC(=O)c2ccccc2Cl)c1,2.7µM,i,nt,nt,?,i
O=C(Oc1ccc2c(c1)O/C(=C\c1ccncc1)C2=O)c1ccccc1,i,i,i,i,i,i
CCC1CN(C(=O)N2CCC(C(=O)NCCN(CC)CC)CC2)c2ccccc2O1 (stereo unspecified),i,nt,nt,nt,nt,nt

# Source: PubChem
